# Test results from PubChem BioAssay (NCI).
# “And” between values parts separate entries of the source, which are not always exact repeats. Identical values can stand only once. About 83,000 compounds went through this panel and 20% of them were active in at least one assay; those are over-represented in the sample as a whole.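 Negative percent growth values reflect cell death: -40 means 40% of the cells present at the start died, and -100 means all died.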 A number with no mark means an inactive call. The source made the active and inactive calls. The calls were made as follows: active = growth percent below 10; inactive = the rest.
# Tested on: SNB-75 CNS
# Assay: NCI-60 one-dose screen, 48 h (100 = growth as untreated, 0 = no growth, -100 = all killed)
# Conditions: 10 µM unless noted
row,SMILES,growth
1,CCc1ccccc1-c1nc(CN[C@@H]2C[C@@H]3C[C@H]([C@H]2C)C3(C)C)c(C)o1,-68.1% (active)
2,Cc1ccccc1Nc1nnc(-c2c[nH]c3ccccc23)o1,26%
3,Cc1ccc(/C=C/C(=O)c2ccc(S(=O)(=O)NCCNc3nc(N(C)C)nc(N4CCOCC4)n3)cc2)cc1,59.5%
4,COC(=O)c1c(C(=O)OC)c2ccc3c4ccccc4ccc3n2c1C(=O)C(C)Br (stereo not drawn),94.3%
5,COc1cc(CNC(=O)C[C@H](C)CCC=C(C)C)ccc1OCc1cn(-c2ccc(Cl)cc2Cl)nn1,7.99% (active)
6,Cc1cc(C(NC(=O)C2CC3(CC(Nc4cccc5c4C(=O)N(C4CCC(=O)NC4=O)C5=O)C3)C2)c2ccc3c(c2)OC(F)(F)O3)c(O)c2ncccc12 (stereo not drawn),25.1%
7,O=C(CSc1nnc(-c2ccc(-c3nc4ccc(Cl)cc4[nH]3)cc2)o1)Nc1ccc(Br)cc1,46%
8,COc1ccc(-c2nc3ccccc3n2CC(=O)N=Nc2c(O)[nH]c3ccc(OC)cc23)cc1,73%
9,Nc1cccc(-n2c(COc3ccc(I)cc3)nc3ccccc32)c1,52.9% and 91.4%
10,COC(=O)c1cc(C(=O)C(Br)Br)n2c1ccc1c3ccccc3ccc12,66.4%
11,O=C(NN1C(=O)/C(=C/C=C/c2ccc([N+](=O)[O-])o2)SC1=S)c1ccc([N+](=O)[O-])cc1,-91.1% (active)
12,Cc1ccc2nc(NC(=O)Nc3cccc(Cl)c3)sc2c1,108%
13,O=C1/C(=C/c2cccc3c2OCO3)Cc2c(F)cc(Br)cc21,97.1%
14,CC(C)(C)C(=O)C1CC(C#N)=C2C=Cc3c(ccc4ccccc34)N21 (stereo not drawn),-5.13% (active)
15,Cc1ccc(C(=O)Nc2cc(-c3ccncc3)cc(C(F)(F)F)c2)cc1C#Cc1cnc2cccnn12,93.7%
16,CCOc1ccc(-c2cc(-c3cc(C(C)C)c(O)cc3C)nn2-c2ccc(S(N)(=O)=O)cc2)cc1,32.6%
17,N#Cc1ccc(C(=O)CSc2nc3c(c(Nc4ccc(S(N)(=O)=O)cc4)n2)CCC3)cc1,8.38% (active)
18,COc1ccc2c(c1)C(Sc1ccc(Cl)cc1)c1c(nc(N)c(C#N)c1N)O2 (stereo not drawn),36.9%
19,Fc1ccccc1CNc1nc(SCCN2CCOCC2)nc2c1cnn2CC(Cl)c1ccc(Br)cc1 (stereo not drawn),50.1%

row,SMILES,growth
1,COc1ccc(-c2nnc3c(/C=C/c4ccc(Br)cc4)nc4ccccc4n23)cc1,83.4%
2,Cc1nn(-c2ccccc2)c2ncn(CC(=O)N/N=C/c3ccccc3O)c(=O)c12,76.1%
3,CCOC(=O)c1ccc(NC(=S)NC(=O)c2cccc(NC(=O)c3ccc(C)cc3)c2)cc1,73%
4,COc1cc(/C=C/C(=O)c2cnn(-c3cc(=O)[nH]c4ccc(Cl)cc34)c2C)cc(OC)c1OC,-11.4% (active)
5,Cc1[nH]nc2ccc3nc(-c4cnn(CCO)c4)c4c(c3c12)CCCC4,31.9%
6,CCC1(OC(=O)c2ccccc2SSCCOC(=O)CCCCC2SCC3NC(=O)NC32)C(=O)OCc2c1cc1n(c2=O)Cc2cc3ccccc3nc2-1 (stereo not drawn),81.3%
7,CN(C)c1nc(NCCNS(=O)(=O)c2ccc(C(=O)/C=C/c3ccc(Cl)cc3)cc2)nc(N2CCOCC2)n1,45.4%
8,C[C@@H]1CN(c2ccc3ncc(C#Cc4cncc(C(=O)Nc5ccc(CN6CCN(C)CC6)c(C(F)(F)F)c5)c4)n3n2)C[C@@H](C)O1,-95.9% (active)
9,O=C1Nc2ccccc2/C1=C\c1ccc(OCC(=O)c2ccc(Br)cc2)cc1,79.6%
10,COc1ccc(NC(=O)NN2C(=O)c3ccccc3N(C)C2c2ccc(OC)cc2)cc1 (stereo not drawn),91%
11,COc1ccc2c(c1)N=c1c-2cc2c(O)[nH]c(=S)n2c1=O,6.9% (active)
12,CCC(=O)c1c2c(c3ccc4c5ccccc5ccc4n13)C(=O)c1ccccc1C2=O,113%
13,CC1=C(C(=O)Nc2ccccc2)C(c2cccc(Cl)c2Cl)n2c(nc3ccccc32)N1 (stereo not drawn),47.2%
14,COc1cc(/C=N/NC(=O)c2ccc(OCc3nc4ccc(C)cc4[nH]3)cc2)cc(OC)c1OC,135%
15,Cc1ccc(C2CC(c3ccc(NC(=S)Nc4ccccc4)cc3)=NN2c2ccc(S(N)(=O)=O)cc2)cc1 (stereo not drawn),21.4%
16,Nc1cc2ccccc2c(=O)n1NC(=O)c1ccc(Br)cc1,58.4%
17,COc1cc(C2CC(c3ccc(S(=O)(=O)NCCNc4nc(N(C)C)nc(N5CCOCC5)n4)cc3)=Nc3c(N)nc(N)nc3N2)cc(OC)c1OC (stereo not drawn),102%
18,Cn1cc(-c2cc(N)n3nc(-c4c[nH]c5ccccc45)cc3n2)c2ccccc21,-46.8% (active)
19,COc1ccc2[nH]c(=O)c(CSc3ccccc3Nc3nccc(-c4ccc(C(F)(F)F)cc4)n3)cc2c1,-5.5% (active)
